In PubChem BioAssay (NCI):
About 83,000 compounds went through this panel and 20% of them were active in at least one assay; those are over-represented in the sample as a whole.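 A percent growth of 40 corresponds to 60% growth inhibition; 0 means no net growth; -100 means all cells died. Active threshold: below 10.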 Active and inactive are the calls of the source.

Key:
Assay in all cases: NCI-60 one-dose screen, 48 h (100 = growth as untreated, 0 = no growth, -100 = all killed)
Details in all cases: 10 µM unless noted
NCI-H23 lung = system: NCI-H23 lung
NCI-H226 lung = system: NCI-H226 lung
NCI-H322M lung = system: NCI-H322M lung
HOP-62 NSCLC = system: HOP-62 NSCLC
NCI-H460 lung = system: NCI-H460 lung
A549/ATCC NSCLC = system: A549/ATCC NSCLC
786-0 renal = system: 786-0 renal
COLO 205 colon = system: COLO 205 colon
DU-145 prostate = system: DU-145 prostate
K-562 leukemia = system: K-562 leukemia
MALME-3M melanoma = system: MALME-3M melanoma
MDA-MB-231 breast = system: MDA-MB-231 breast
RXF 393 renal = system: RXF 393 renal
SF-268 CNS = system: SF-268 CNS
SF-295 CNS = system: SF-295 CNS
SF-539 CNS = system: SF-539 CNS
UACC-257 melanoma = system: UACC-257 melanoma
M14 melanoma = system: M14 melanoma
HCT-15 colon = system: HCT-15 colon
NCI-H522 lung = system: NCI-H522 lung

Measured: growth

O=C(/C=C/c1ccccc1)CC(c1ccccc1)N1CCOCC1 (centres undefined)
active: 786-0 renal 4.06% | M14 melanoma -35%
inactive: NCI-H23 lung 96.6% | NCI-H226 lung 99.5% | NCI-H322M lung 121% | HOP-62 NSCLC 102% | NCI-H460 lung 106% | A549/ATCC NSCLC 63% | COLO 205 colon 76.3% | DU-145 prostate 91.3% | K-562 leukemia 49.9% | MALME-3M melanoma 138% | MDA-MB-231 breast 60.3% | RXF 393 renal 102% | SF-268 CNS 97.3% | SF-295 CNS 98.7% | SF-539 CNS 69.3% | UACC-257 melanoma 98.8% | HCT-15 colon 61.5%

Nc1cc(Cl)c(S(N)(=O)=O)cc1S(N)(=O)=O
inactive: NCI-H23 lung 87.1% | NCI-H226 lung 92.8% | NCI-H322M lung 87.9% | HOP-62 NSCLC 111% | NCI-H460 lung 106% | NCI-H522 lung 68.8% | 786-0 renal 100% | COLO 205 colon 109% | DU-145 prostate 121% | K-562 leukemia 104% | MALME-3M melanoma 84.5% | MDA-MB-231 breast 113% | SF-268 CNS 113% | SF-295 CNS 111% | SF-539 CNS 88.1% | M14 melanoma 108% | HCT-15 colon 97.9%

CCC1=C(c2ccc(OC)cc2)C(C)Oc2cc(OC(C)=O)ccc21 (centres undefined)
inactive: NCI-H23 lung 82% | NCI-H226 lung 83.1% | NCI-H322M lung 116% | HOP-62 NSCLC 99.7% | NCI-H460 lung 93% | NCI-H522 lung 78.8% | 786-0 renal 101% | COLO 205 colon 103% | DU-145 prostate 102% | K-562 leukemia 50.2% | MALME-3M melanoma 98% | MDA-MB-231 breast 90.4% | RXF 393 renal 85.3% | SF-268 CNS 86.9% | SF-295 CNS 99.4% | SF-539 CNS 84.3% | M14 melanoma 83.4% | HCT-15 colon 85.5%

COc1cccc(CCC2C(=O)CCCC2=O)c1
inactive: NCI-H23 lung 103% | NCI-H226 lung 111% | NCI-H322M lung 102% | HOP-62 NSCLC 106% | NCI-H460 lung 117% | A549/ATCC NSCLC 108% | 786-0 renal 108% | COLO 205 colon 99.5% | DU-145 prostate 105% | K-562 leukemia 109% | MALME-3M melanoma 115% | MDA-MB-231 breast 114% | RXF 393 renal 134% | SF-268 CNS 98.1% | SF-295 CNS 118% | SF-539 CNS 98.8% | UACC-257 melanoma 108% | M14 melanoma 113% | HCT-15 colon 108%

COc1ccc2c(c1)C(=O)/C(=C/c1cccc(OCC(=O)c3ccccc3)c1)CC2
inactive: NCI-H23 lung 87.4% | NCI-H226 lung 75.9% | NCI-H322M lung 108% | HOP-62 NSCLC 101% | NCI-H460 lung 113% | NCI-H522 lung 64.7% | 786-0 renal 87.6% | COLO 205 colon 136% | K-562 leukemia 33.4% | MALME-3M melanoma 97.6% | MDA-MB-231 breast 83.6% | SF-268 CNS 91.8% | SF-295 CNS 104% | SF-539 CNS 93.5% | UACC-257 melanoma 91.7% | M14 melanoma 92.2% | HCT-15 colon 89.7%

CCOC(=O)c1ccccc1OC(=O)NNc1ccccc1
active: K-562 leukemia 5.06%
inactive: NCI-H23 lung 100% | NCI-H226 lung 88.8% | NCI-H322M lung 58% | HOP-62 NSCLC 70.6% | NCI-H460 lung 30.5% | A549/ATCC NSCLC 74.1% | 786-0 renal 44.6% | COLO 205 colon 76.2% | DU-145 prostate 82% | MALME-3M melanoma 82.1% | MDA-MB-231 breast 81.3% | RXF 393 renal 124% | SF-268 CNS 65.6% | SF-295 CNS 49.1% | SF-539 CNS 10.7% | UACC-257 melanoma 85.8% | M14 melanoma 57.3% | HCT-15 colon 46%

CC/C(=C\c1ccc(N(C)C)cc1)c1ccncc1
active: MALME-3M melanoma 9.47%
inactive: NCI-H23 lung 63.3% | NCI-H226 lung 74.8% | NCI-H322M lung 94.6% | HOP-62 NSCLC 46.6% | NCI-H460 lung 14.3% | A549/ATCC NSCLC 43.5% | 786-0 renal 54.6% | COLO 205 colon 36.1% | DU-145 prostate 85% | K-562 leukemia 16.2% | MDA-MB-231 breast 51.6% | RXF 393 renal 91.1% | SF-268 CNS 71.7% | SF-295 CNS 49% | SF-539 CNS 58.6% | UACC-257 melanoma 75% | M14 melanoma 29.6% | HCT-15 colon 37.5%

CN1CCCC1c1cccnc1 (centres undefined)
inactive: NCI-H226 lung 96.4% | NCI-H322M lung 105% | HOP-62 NSCLC 113% | NCI-H460 lung 98.6% | NCI-H522 lung 17.3% | 786-0 renal 108% | COLO 205 colon 105% | DU-145 prostate 110% | K-562 leukemia 106% | MALME-3M melanoma 128% | MDA-MB-231 breast 97.3% | SF-268 CNS 111% | SF-295 CNS 124% | SF-539 CNS 85.2% | M14 melanoma 119% | HCT-15 colon 100%
active: NCI-H23 lung 2.54%

CCOC(=O)c1c2c(c(C)n1Cc1ccccc1)-c1nc(N)ncc1CC2
inactive: NCI-H23 lung 93.9% | NCI-H226 lung 83.7% | NCI-H322M lung 94.7% | HOP-62 NSCLC 82.4% | NCI-H460 lung 102% | A549/ATCC NSCLC 104% | 786-0 renal 92% | COLO 205 colon 131% | DU-145 prostate 120% | K-562 leukemia 94.2% | MALME-3M melanoma 168% | MDA-MB-231 breast 79.3% | RXF 393 renal 120% | SF-268 CNS 104% | SF-295 CNS 229% | SF-539 CNS 103% | UACC-257 melanoma 144% | M14 melanoma 111% | HCT-15 colon 99.4%

C/C(=N\N1CC(=O)NC1=O)c1ccc([N+](=O)[O-])o1
inactive: NCI-H23 lung 101% | NCI-H226 lung 106% | NCI-H322M lung 121% | HOP-62 NSCLC 120% | NCI-H460 lung 94.6% | A549/ATCC NSCLC 97.3% | 786-0 renal 103% | COLO 205 colon 108% | DU-145 prostate 98.8% | K-562 leukemia 90.6% | MALME-3M melanoma 114% | MDA-MB-231 breast 106% | RXF 393 renal 128% | SF-268 CNS 84.7% | SF-295 CNS 104% | SF-539 CNS 108% | UACC-257 melanoma 81.9% | M14 melanoma 103% | HCT-15 colon 115%

OC(c1cc(C(F)(F)F)nc2c(C(F)(F)F)cccc12)C1CCCCN1 (centres undefined)
inactive: NCI-H23 lung 78.4% | NCI-H226 lung 73.1% | NCI-H322M lung 64.8% | HOP-62 NSCLC 74.4% | NCI-H460 lung 13.8% | 786-0 renal 56.7% | DU-145 prostate 78.8% | K-562 leukemia 14.7% | MALME-3M melanoma 100% | MDA-MB-231 breast 47.1% | SF-268 CNS 47.9% | SF-295 CNS 88.2% | SF-539 CNS 82.8% | M14 melanoma 76% | HCT-15 colon 77.5%
active: NCI-H522 lung -4.33%

CC(C)COCC(CN(Cc1ccccc1)c1ccccc1)N1CCCC1 (centres undefined)
inactive: NCI-H23 lung 60.7% | NCI-H226 lung 65.8% | NCI-H322M lung 78.8% | HOP-62 NSCLC 71.3% | NCI-H460 lung 43.8% | NCI-H522 lung 32.1% | 786-0 renal 68.2% | COLO 205 colon 40.1% | DU-145 prostate 70% | K-562 leukemia 31.3% | MALME-3M melanoma 84.3% | MDA-MB-231 breast 29.5% | SF-268 CNS 71.5% | SF-295 CNS 63.6% | SF-539 CNS 78.5% | M14 melanoma 51.9% | HCT-15 colon 55.7%

Clc1ccc(-n2cnc3c(Cl)ncnc32)cc1Cl
inactive: NCI-H23 lung 87% | NCI-H226 lung 102% | NCI-H322M lung 64.8% | HOP-62 NSCLC 83.6% | NCI-H460 lung 101% | A549/ATCC NSCLC 95.5% | 786-0 renal 98.7% | COLO 205 colon 92.2% | DU-145 prostate 76.6% | K-562 leukemia 61.1% | MALME-3M melanoma 85% | MDA-MB-231 breast 87.5% | RXF 393 renal 97.3% | SF-268 CNS 78.3% | SF-295 CNS 119% | SF-539 CNS 104% | UACC-257 melanoma 84.4% | M14 melanoma 48.4% | HCT-15 colon 60.4%

CC(=O)NCCSC(=O)C(=O)SCCNC(C)=O
inactive: NCI-H23 lung 109% | NCI-H226 lung 103% | NCI-H322M lung 144% | HOP-62 NSCLC 107% | NCI-H460 lung 114% | NCI-H522 lung 125% | 786-0 renal 95.5% | COLO 205 colon 122% | DU-145 prostate 116% | K-562 leukemia 95.6% | MALME-3M melanoma 138% | MDA-MB-231 breast 107% | SF-268 CNS 109% | SF-295 CNS 102% | SF-539 CNS 97.5% | M14 melanoma 106% | HCT-15 colon 119%

CCC(c1ccccc1)c1noc(CCN(CC)CC)n1 (centres undefined)
active: NCI-H522 lung -8.89%
inactive: NCI-H23 lung 99.5% | NCI-H226 lung 90.7% | NCI-H322M lung 109% | HOP-62 NSCLC 97.4% | NCI-H460 lung 103% | 786-0 renal 108% | COLO 205 colon 114% | DU-145 prostate 100% | K-562 leukemia 65.1% | MALME-3M melanoma 93.8% | MDA-MB-231 breast 106% | RXF 393 renal 33.3% | SF-268 CNS 103% | SF-295 CNS 108% | SF-539 CNS 101% | M14 melanoma 96.7% | HCT-15 colon 108%

CC(=O)Nc1ccc2c(c1)Cc1c(F)c(F)c(F)c(F)c1-2
inactive: NCI-H23 lung 25.2% | NCI-H226 lung 76.5% | NCI-H322M lung 81.9% | HOP-62 NSCLC 107% | NCI-H460 lung 65.8% | NCI-H522 lung 23.2% | 786-0 renal 75.3% | COLO 205 colon 105% | DU-145 prostate 96.4% | K-562 leukemia 104% | MALME-3M melanoma 113% | MDA-MB-231 breast 75.1% | SF-268 CNS 91.9% | SF-295 CNS 90.5% | SF-539 CNS 87.7% | M14 melanoma 114% | HCT-15 colon 83.4%

O=c1[nH]c(=O)n(C2CC(O)C(CO)O2)cc1C(F)(F)F (centres undefined)
active: NCI-H23 lung -5.01% | NCI-H522 lung -12% | DU-145 prostate 6.03% | SF-295 CNS 6.84% | SF-539 CNS 8.46%
inactive: NCI-H226 lung 57% | NCI-H322M lung 76% | HOP-62 NSCLC 33.1% | NCI-H460 lung 19.2% | 786-0 renal 12.7% | COLO 205 colon 69.2% | K-562 leukemia 62.4% | MALME-3M melanoma 51.4% | MDA-MB-231 breast 102% | SF-268 CNS 30.7% | M14 melanoma 15.8% | HCT-15 colon 73.9%
